Measurements: PubChem BioAssay
Calls of active or inactive are those of the source. Unless noted, how the calls were made is not given here.

Columns and labels:
[1] = tested on: Wnt5a (protein binding on small-molecule microarray); assay: Wnt5a binders on small-molecule microarray, primary screen, biophysical, 635/667 nm fluorescence (AID 1142); settings: 635 nm fluorescence, higher = more signal;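 further: fluorescence read at 667 nm with signal to noise per printed feature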
[2] = cell viability in Huh7 cells, primary screen, cytotoxicity control for HCV replication inhibitor project, CellTiter-Glo luminescence, basal, 48 h (AID 1143); settings: Huh7 HCV replicon, higher = more signal, called active from +8 up or from −8 down;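 further: Huh7 hepatoma cells carrying a hepatitis C replication reporter with no stimulus; test concentration not given here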
[3] = P. aeruginosa biofilm formation inhibitors, primary screen, PAO1 strain, BacTiter-Glo luminescence, LB-PBS (AID 1144); settings: 12 h, higher = more signal
[4] = CREB reporter modulators without forskolin, primary screen, cell-based, PC12, CRE-LacZ reporter, unstimulated (AID 1145); settings: no forskolin, luminescence, 4.5 h, higher = more signal, called active from +8 up or from −8 down
[5] = CREB reporter modulators under forskolin, primary screen, cell-based, PC12, CRE-LacZ reporter, forskolin-stimulated (AID 1146); settings: luminescence, 4.5 h, higher = more signal, called active from +8 up or from −8 down;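 further: PC12 cells with 6xCRE LacZ reporter stimulated by forskolin 10 µM; beta-galactosidase reporter signal reflecting CREB driven transcription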
[6] = target: Streptavidin (Streptomyces avidinii) (UniProt P22629); assay: streptavidin binders on small-molecule microarray, primary screen, artefact control for SMM compound annotation, biophysical, 635/667 nm fluorescence (AID 1147); settings: streptavidin binding, higher = more signal;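 further: signal reflects streptavidin binding to arrayed compounds as a control protein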
[7] = small-molecule binders of probe aInhba, primary screen, biochemical, small-molecule microarray, 635/667 nm fluorescence (AID 1148); settings: higher = more signal;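 further: score merges 667nm spot fluorescence with signal-to-noise for antibody binding to printed compounds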
Torsin-1A (Homo sapiens) [8] = target: Torsin-1A (Homo sapiens) (UniProt O14656); assay: torsin A binders from cell lysate, primary screen, small-molecule microarray, wild-type, 635/667 nm (AID 1149); settings: COS7 hTOR1A-WT lysate, 635 nm fluorescence, higher = more signal
Torsin-1A (Homo sapiens) [9] = target: Torsin-1A (Homo sapiens) (UniProt O14656); assay: small-molecule binders of mutant TOR1A in lysate, primary screen, cell lysate, small-molecule microarray, COS7 lysate, 635/667 nm fluorescence (AID 1150); settings: COS7 hTOR1A mutant lysate, 635 nm fluorescence, higher = more signal;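 further: score pools 667 nm emission and signal to noise measuring lysate protein binding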
[10] = tested on: Sonic hedgehog protein (Shh); assay: small-molecule binders of Shh protein, primary screen, biochemical, small-molecule microarray, 635/667 nm fluorescence (AID 1151); settings: small-molecule microarray binding, 635 nm fluorescence; higher = more signal;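 further: Shh protein binding to compounds spotted on small-molecule microarray slides; score combines spot fluorescence intensity with signal-to-noise across triplicate slides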
[11] = E. coli DRC41 culture turbidity changes, primary screen, E. coli filamentation inducer project, strain DRC41, OD650, 48 h (AID 1152);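 further: E. coli MC1000 strain DRC41 lacking acrAB efflux pump and sulA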; settings: E. coli DRC41 (acrAB sulA), higher = more signal, called active from +8 up or from −8 down
[12] = small-molecule binders of probe aLefty1, primary screen, biochemical, small-molecule microarray, 635/667 nm fluorescence (AID 1153); settings: higher = more signal;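 further: score merges spot fluorescence with signal-to-noise ratio from the scanned slide images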
[13] = PSAC antagonists in infected red cells, primary screen, cell-based, P. falciparum Indochina, OD700, 1 h (AID 1154); settings: P. falciparum Indochina infected RBC osmotic lysis, higher = more signal, called active from +8 up or from −8 down
[14] = PSAC antagonists in infected red cells, primary screen, cell-based, P. falciparum Indochina, OD700, 2 h (AID 1155);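 further: lysis reports solute entry through the parasite surface anion channel PSAC; channel blockers reduce lysis of infected cells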; settings: P. falciparum Indochina infected erythrocytes, osmotic lysis OD700; higher = more signal, called active from +8 up or from −8 down
[15] = osmotic lysis modulators in infected erythrocytes, primary screen, PSAC antagonist project, cell-based, P. falciparum Indochina, OD700, 3 h (AID 1156); settings: higher = more signal, called active from +8 up or from −8 down
[16] = PSAC antagonists in infected red cells, primary screen, cell-based, P. falciparum Indochina, OD700, 18 h (AID 1157); settings: P. falciparum Indochina infected erythrocytes, osmotic lysis OD700, 18 h; higher = more signal, called active from +8 up or from −8 down
[17] = modulators of S6 phosphorylation in cells, primary screen, cell-based, A549, cytoblot, luminescence, serum-stimulated (AID 1158); settings: A549 phospho-S6 cytoblot, 5 h, higher = more signal;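 further: serum-stimulated A549 lung adenocarcinoma cells; signal is phosphorylated S6 detected by cytoblot immunostaining with HRP secondary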
[18] = target: NADPH oxidase 2 (Homo sapiens) (UniProt P04839); assay: NOX2-dependent H2O2 signal modulators, primary screen, NOX inhibitor project, cell-based, HEK293-NOX2, PMA-stimulated, Amplex Red fluorescence (AID 1159); settings: 45 min, higher = more signal, called active from +8 up or from −8 down; further: test concentration not given here
[19] = target: NADPH oxidase 4 (Homo sapiens) (UniProt Q9NPH5); assay: NOX4-dependent H2O2 signal modulators, primary screen, NOX inhibitor project, cell-based, HEK293-NOX4, tetracycline-induced, Amplex Red fluorescence (AID 1160); settings: 45 min, higher = more signal, called active from +8 up or from −8 down
[20] = target: NADPH oxidase 5 (Homo sapiens) (UniProt Q96PH1); assay: NOX5-dependent H2O2 signal modulators, primary screen, NOX inhibitor project, cell-based, HEK293-NOX5, Amplex Red fluorescence (AID 1161); settings: HEK293-NOX5, ionomycin, 45 min, higher = more signal
Chain of NADPH oxidase 5 (Homo sapiens) (Q96PH1 whole entry, looked up): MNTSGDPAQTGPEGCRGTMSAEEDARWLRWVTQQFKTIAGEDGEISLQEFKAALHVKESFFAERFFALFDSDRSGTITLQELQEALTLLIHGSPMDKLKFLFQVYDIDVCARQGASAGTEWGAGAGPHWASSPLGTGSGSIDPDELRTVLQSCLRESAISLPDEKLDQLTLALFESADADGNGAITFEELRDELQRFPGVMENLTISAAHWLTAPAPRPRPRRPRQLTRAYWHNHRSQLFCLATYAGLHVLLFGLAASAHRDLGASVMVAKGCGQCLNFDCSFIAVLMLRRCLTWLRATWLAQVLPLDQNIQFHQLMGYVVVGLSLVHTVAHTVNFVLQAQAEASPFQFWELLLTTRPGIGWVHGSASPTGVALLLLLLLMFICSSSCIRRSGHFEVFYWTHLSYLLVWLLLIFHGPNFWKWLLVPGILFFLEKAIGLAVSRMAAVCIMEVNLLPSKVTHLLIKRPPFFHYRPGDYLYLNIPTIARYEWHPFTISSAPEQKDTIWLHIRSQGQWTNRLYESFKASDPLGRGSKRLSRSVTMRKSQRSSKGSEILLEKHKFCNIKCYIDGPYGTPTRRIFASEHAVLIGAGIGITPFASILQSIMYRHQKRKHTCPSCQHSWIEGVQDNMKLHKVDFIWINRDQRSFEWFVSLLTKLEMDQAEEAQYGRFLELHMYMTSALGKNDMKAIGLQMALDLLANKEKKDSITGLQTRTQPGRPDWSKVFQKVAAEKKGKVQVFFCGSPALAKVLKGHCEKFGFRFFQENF

Chain of Torsin-1A (Homo sapiens) (O14656 whole entry, looked up): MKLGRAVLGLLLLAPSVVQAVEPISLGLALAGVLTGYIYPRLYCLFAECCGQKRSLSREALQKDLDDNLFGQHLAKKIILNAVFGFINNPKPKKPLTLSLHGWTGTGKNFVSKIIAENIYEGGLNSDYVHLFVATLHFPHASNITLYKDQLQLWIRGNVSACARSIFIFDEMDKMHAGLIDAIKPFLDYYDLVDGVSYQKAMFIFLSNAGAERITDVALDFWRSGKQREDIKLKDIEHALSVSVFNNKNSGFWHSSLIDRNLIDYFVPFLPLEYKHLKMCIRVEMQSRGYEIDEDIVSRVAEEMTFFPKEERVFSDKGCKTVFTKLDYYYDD
Chain of Streptavidin (Streptomyces avidinii) (P22629 whole entry, looked up): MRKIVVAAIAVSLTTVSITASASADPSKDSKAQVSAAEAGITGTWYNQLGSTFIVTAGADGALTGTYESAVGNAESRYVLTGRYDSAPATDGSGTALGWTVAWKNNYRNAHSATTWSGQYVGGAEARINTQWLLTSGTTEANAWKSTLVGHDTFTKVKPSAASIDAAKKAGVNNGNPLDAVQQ
Chain of NADPH oxidase 4 (Homo sapiens) (Q9NPH5 whole entry, looked up): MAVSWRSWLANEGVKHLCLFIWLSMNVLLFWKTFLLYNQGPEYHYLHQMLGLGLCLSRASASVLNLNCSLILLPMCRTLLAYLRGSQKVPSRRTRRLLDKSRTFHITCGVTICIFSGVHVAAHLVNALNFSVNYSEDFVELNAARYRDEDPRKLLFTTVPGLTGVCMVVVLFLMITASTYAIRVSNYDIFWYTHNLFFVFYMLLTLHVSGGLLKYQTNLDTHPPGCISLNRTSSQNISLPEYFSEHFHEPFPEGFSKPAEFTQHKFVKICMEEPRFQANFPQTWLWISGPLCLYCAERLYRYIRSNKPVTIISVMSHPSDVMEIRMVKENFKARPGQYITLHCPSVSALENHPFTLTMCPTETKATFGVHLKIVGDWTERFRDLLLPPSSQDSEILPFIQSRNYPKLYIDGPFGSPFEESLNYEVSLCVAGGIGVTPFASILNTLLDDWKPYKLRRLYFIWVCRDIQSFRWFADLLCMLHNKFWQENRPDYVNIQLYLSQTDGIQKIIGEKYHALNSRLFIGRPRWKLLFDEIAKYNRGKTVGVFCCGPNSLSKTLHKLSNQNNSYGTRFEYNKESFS
Chain of NADPH oxidase 2 (Homo sapiens) (P04839 whole entry, looked up): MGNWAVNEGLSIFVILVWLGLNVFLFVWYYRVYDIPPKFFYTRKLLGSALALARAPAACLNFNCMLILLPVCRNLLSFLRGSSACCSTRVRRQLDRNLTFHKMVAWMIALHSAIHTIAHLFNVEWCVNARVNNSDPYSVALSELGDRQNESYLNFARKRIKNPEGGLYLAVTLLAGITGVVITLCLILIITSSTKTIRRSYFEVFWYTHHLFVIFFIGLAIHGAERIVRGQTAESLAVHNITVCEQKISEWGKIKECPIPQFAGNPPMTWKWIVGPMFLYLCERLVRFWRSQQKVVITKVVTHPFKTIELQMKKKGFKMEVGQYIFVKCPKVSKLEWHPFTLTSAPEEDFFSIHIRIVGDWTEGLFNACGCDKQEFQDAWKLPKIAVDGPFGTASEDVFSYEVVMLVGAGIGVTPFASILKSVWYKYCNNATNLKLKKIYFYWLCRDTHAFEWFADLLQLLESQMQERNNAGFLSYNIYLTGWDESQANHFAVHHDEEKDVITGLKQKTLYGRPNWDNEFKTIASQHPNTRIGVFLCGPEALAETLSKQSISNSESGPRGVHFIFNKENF

Compound	composite z-score [1]	z-score [2]	z-score [3]	z-score [4]	z-score [5]	composite z-score [6]	composite z-score [7]	composite z-score (Torsin-1A (Homo sapiens) [8])	composite z-score (Torsin-1A (Homo sapiens) [9])	composite z-score [10]	z-score [11]	composite z-score [12]	z-score [13]	z-score [14]	z-score [15]	z-score [16]	z-score [17]	z-score [18]	z-score [19]	z-score [20]
CN(C)CCCCNC(=O)[C@H]1C[C@H]2C(=O)N3CCC[C@H]3C(=O)N2[C@H]1c1cccc(OCCO)c1	-0.202	0.196 (inactive)	-1.17 (inactive)	0.0043 (inactive)	-0.258 (inactive)	1.89	-0.0403	-0.107	0.98	1.17	-0.019 (inactive)	0.517	2.99 (inactive)	0.502 (inactive)	0.348 (inactive)	0.178 (inactive)	-0.0038	0.787 (inactive)	1.37 (inactive)	0.803
O=C1C[C@@](C(=O)NC2CC2)(c2ccc([N+](=O)[O-])cc2)[C@@H](c2ccc(CO)cc2)N1C1CCCCC1	0.755	-5.6 (inactive)	-2.4 (inactive)	0.118 (inactive)	-0.0595 (inactive)	-0.124	-0.212	-0.204	0.466	2.18	1.25 (inactive)	0.345	1.97 (inactive)	-0.0047 (inactive)	0.736 (inactive)	-0.115 (inactive)	3.97	-1.06 (inactive)	-3.7 (inactive)	-5.08
COC(=O)[C@@]1(Cc2ccccc2)N=C(c2ccc(OCCCO)cc2)O[C@H]1c1ccccc1CN=[N+]=[N-]	0.289	-5.03 (inactive)	-0.621 (inactive)	-0.435 (inactive)	-1.97 (inactive)	-0.12	0.0227	0.009	0.668	1.88	1.11 (inactive)	0.313	23 (active)	7.26 (inactive)	-0.202 (inactive)	2.21 (inactive)	0.239	-6.02 (inactive)	-0.914 (inactive)	-3.31
NC(=O)NCC#Cc1ccc2c(c1)[C@]1(C(=O)N2)[C@H](c2ccc(OCCO)cc2)N2[C@H](c3ccccc3)[C@H](c3ccccc3)OC(=O)[C@H]2[C@@H]1C(=O)NC[C@H](O)c1ccccc1	-0.138	-2.86 (inactive)	0.0532 (inactive)	-0.671 (inactive)	-0.648 (inactive)	0.079	-0.0195	-0.17	-0.288	0.398	2.63 (inactive)	0.0183	1.06 (inactive)	-0.573 (inactive)	-0.88 (inactive)	-1.81 (inactive)	0.713	2 (inactive)	0.314 (inactive)	0.742
O=C1O[C@H](c2ccccc2)[C@H](c2ccccc2)N2[C@H]1[C@@H](C(=O)N1CCN(c3ncccn3)CC1)[C@]1(C(=O)Nc3ccc(C#CCCO)cc31)[C@H]2c1ccc(O)cc1	0.313	-0.522 (inactive)	-0.218 (inactive)	0.0653 (inactive)	0.253 (inactive)	1.05	0.0111	0.161	0.0065	0.429	-0.951 (inactive)	0.208	1.28 (inactive)	0.436 (inactive)	1.2 (inactive)	0.0991 (inactive)	0.201	0.84 (inactive)	0.722 (inactive)	1.41
CN(C)CCCNC(=O)[C@@]1(C)c2ccccc2C(=O)N(Cc2ccc(OC(F)(F)F)cc2)[C@H]1c1ccc(CO)cc1	-0.13	-2.14 (inactive)	-1.04 (inactive)	1.06 (inactive)	-0.175 (inactive)	-1.04	0.0778	-0.924	0.332	0.447	-0.796 (inactive)	-0.104	1.53 (inactive)	-0.103 (inactive)	2.79 (inactive)	0.328 (inactive)	0.235	-0.607 (inactive)	-0.303 (inactive)	-1.63
[N-]=[N+]=Nc1ccccc1[C@@H]1OC(c2ccc(OCCCO)cc2)=N[C@]1(CCS(=O)(=O)c1ccccc1)C(=O)NCC(O)CO (stereo not given in full)	-0.0534	-1.33 (inactive)	-0.27 (inactive)	0.0827 (inactive)	0.0767 (inactive)	1.54	0.0051	1.37	1.61	-0.475	0.401 (inactive)	0.165	28.9 (active)	27.2 (active)	1.08 (inactive)	2.07 (inactive)	-0.158	-3.11 (inactive)	-0.18 (inactive)	-1.16
CC(C)c1nc2cc(Br)ccc2c(=O)o1	0.432	-0.232 (inactive)	-0.523 (inactive)	-0.348 (inactive)	-0.524 (inactive)	0.632	-0.0736	0.0358	0.244	0.116	0.537 (inactive)	0.202	2.79 (inactive)	0.153 (inactive)	0.958 (inactive)	0.303 (inactive)	-0.228	-0.421 (inactive)	-0.0107 (inactive)	0.118
CC(C)[Si](C#CCCc1ccccc1)(O[C@H](c1ccccc1)c1cn(Cc2ccccc2)nn1)C(C)C	0.21	-1.12 (inactive)	-0.778 (inactive)	-0.0989 (inactive)	-0.105 (inactive)	1.61	-0.179	0.5	0.484	0.814	1.09 (inactive)	0.188	1.36 (inactive)	0.308 (inactive)	-0.329 (inactive)	0.53 (inactive)	0.534	-0.967 (inactive)	-0.899 (inactive)	-3.17
O=C1NC(=O)C2C1C=CC(C(O)c1ccc([N+](=O)[O-])cc1)N2Nc1ccccn1 (stereo not given)	-0.0851	1.06 (inactive)	-0.295 (inactive)	-0.133 (inactive)	-0.728 (inactive)	-0.115	-0.0059	0.419	-0.306	-0.371	-0.55 (inactive)	-0.112	0.406 (inactive)	0.74 (inactive)	0.067 (inactive)	0.581 (inactive)	-0.466	-0.728 (inactive)	-2.61 (inactive)	-1.96
CC(C)C(=C=CC[C@H](O)c1ccccc1OCCO)C[C@H](O)c1cc(Cl)cc(Cl)c1O	0.192	-0.825 (inactive)	-0.328 (inactive)	14.6 (active)	1.59 (inactive)	0.855	0.0966	0.786	1.06	1.85	-0.279 (inactive)	0.199	19.5 (active)	4.2 (inactive)	-0.25 (inactive)	1.44 (inactive)	-0.383	-1.24 (inactive)	-1.67 (inactive)	-1.88
C=C(CCCC)/C(=C/C[C@H](OC(=O)c1ccncc1)c1cccc(OCCO)c1)c1cnc2ccccc2c1	0.24	-1.58 (inactive)	0.124 (inactive)	2.6 (inactive)	0.256 (inactive)	0.905	0.0155	0.947	0.706	1.78	-0.639 (inactive)	0.0429	23.9 (active)	7.01 (inactive)	1.5 (inactive)	1.26 (inactive)	-0.282	-0.777 (inactive)	-0.293 (inactive)	-1.82
COc1ccc([Si](C)(C)[C@H]2[C@H](CC(=O)N3CCC[C@H]3CO)O[C@@]3(C(=O)N(Cc4ccc(N5CCCCC5=O)cc4)c4ccccc43)[C@@H]2C)cc1	0.567	-3.13 (inactive)	-0.53 (inactive)	-0.258 (inactive)	0.44 (inactive)	-0.0147	0.426	0.13	0.608	2.17	1.5 (inactive)	0.44	7.73 (inactive)	1.66 (inactive)	2.12 (inactive)	1.02 (inactive)	0.287	1.52 (inactive)	1.03 (inactive)	2.69
C[N+](C)(C)CCCC[C@@H]1NC(=O)[C@@H]2C[C@H](C(=O)NCc3ccc(F)cc3)[C@H](c3ccc(O)cc3)N2C1=O	-0.176	-0.0669 (inactive)	-1.22 (inactive)	0.692 (inactive)	0.663 (inactive)	-0.369	-0.0963	0.965	0.729	1.64	-0.7 (inactive)	-0.0186	0.936 (inactive)	0.376 (inactive)	-1.65 (inactive)	0.104 (inactive)	0.567	0.274 (inactive)	0.22 (inactive)	1.17
COc1cc(OC)c(C(O)C2C=CC3C(=O)N(c4ccccc4)C(=O)C3N2Nc2ccc(C(C)C)cc2)cc1Br (stereo not given)	0.386	-0.942 (inactive)	-1.49 (inactive)	1.78 (inactive)	-0.567 (inactive)	1.71	0.136	0.255	0.345	0.415	0.857 (inactive)	-0.0889	2.94 (inactive)	1.93 (inactive)	-0.255 (inactive)	1.49 (inactive)	-1.06	0.0256 (inactive)	-3.73 (inactive)	-2.24
CC(C)=CCCC(C)=CC(O)C1C=CC2C(=O)NC(=O)C2N1Nc1ccc(Cl)cc1Cl (stereo not given)	0.623	-1.64 (inactive)	-0.815 (inactive)	0.822 (inactive)	0.501 (inactive)	1.26	-0.0035	-0.0743	0.622	0.737	-2.85 (inactive)	0.544	7.58 (inactive)	1.61 (inactive)	-0.519 (inactive)	1.39 (inactive)	-0.498	-1.84 (inactive)	-5.04 (inactive)	-1.53
COc1ccccc1CN1C(=O)c2ccccc2[C@](Cc2ccccc2I)(C(=O)NCC(C)C)[C@@H]1c1ccc(CO)cc1	0.0108	-2.13 (inactive)	0.584 (inactive)	0.0279 (inactive)	-0.542 (inactive)	-0.738	0.126	-0.0986	-0.61	0.034	2.48 (inactive)	0.19	4.68 (inactive)	1.44 (inactive)	2.61 (inactive)	0.745 (inactive)	0.276	-0.943 (inactive)	0.928 (inactive)	-0.234
